The text below walks through data of PubChem BioAssay (NCI).

Molecules are shown by their SMILES. This is part of a sample that, as a whole, favours compounds with a hit. Of some 83,000 tested, about 20% had one in any assay.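 Activity criterion: percent growth below 10, measured after cells in 96-well plates were exposed to a single compound concentration for 48 hours.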 Unmarked numbers belong to inactive results. The source made the active and inactive calls.

The test deals with PC-3 prostate. The test can be described thus: NCI-60 one-dose screen, 48 h (100 = growth as untreated, 0 = no growth, -100 = all killed). The following applies: 10 µM unless noted. How it is done:
Growth inhibition of the PC-3 human tumor cell line is measured as a screen for anti-cancer activity. Cells are grown in 96 well plates and exposed to the test compound for 48 hours. Compounds are tested at a single concentration, which is 10^-5 M for most compounds. The reported endpoint is percent growth (GI% or GIPRCNT), where numbers from 0 - 100% represent growth inhibition, and numbers from -100% - 0 represent cell death. For example, a value of 40 represents 60% growth inhibition. A value of 0 means no net growth occurred over the course of the experiment. A value of -40 indicates 40% of cells at the beginning of the experiment died by the end of the experiment. A value of -100 means all cells are dead at the end of the experiment.
NCI-60 Human Tumor Cell Lines Screen was performed using the standard one-dose NCI protocol, which is described in more detail at https://dtp.cancer.gov/discovery_development/nci-60/default.htm.
Compounds with GIPRCNT values below 10 were considered active. Activity score was based on GIPRCNT using the following formula: […]
Score is 0 for GIPRCNT values of 100 or above, 50 for GIPRCNT values of 0, and 100 for GIPRCNT values of -100.
In the case of `NS(=O)(=O)c1nc[nH]c1[N+](=O)[O-]`, the growth was 86.5%.

In the case of `COc1cc(C2CC(=O)Nc3nc(N)[se]c32)c(OC)c2c1OCO2` (stereo not given), the growth is 51.6%.

Take `C[As](=O)(O)c1ccc(C(=O)O)cc1`: the growth is 97.9%. For `Cc1cc(NC(=O)NCCOc2ccc(N3C(N)=NC(N)=NC3(C)C)cc2Cl)ccc1S(=O)(=O)F` the value was -2.88% (active); for `C[C@]12CC[C@H]3[C@@H](C[C@@H]4N=C(c5ccc(O)cc5)S[C@@]45C[C@H](O)CC[C@]35C)[C@@H]1CC[C@@H]2O`, 49.5%; for `O=C(CF)N(O)c1ccc(/C=C/c2ccccc2)cc1`, 62.3%. The same measure for `CC(C)CCC1(CCO)C(=O)NC(=S)NC1=O`: 87.8%; for `CC(=O)[O][Hg][c]1nc2c(c(=O)n(C)c(=O)n2C)n1C`: 93.7%; for `CC[C@H](C)[C@H](NC(=O)Nc1ccccc1)C(=O)N(C)[C@H](C[C@@H](OC(C)=O)c1nc(C(=O)N[C@@H](Cc2ccccc2)C[C@H](C)C(=O)OC)cs1)C(C)C`: 21.6%.

Consider `Cc1cccc(N=C2c3cc([N+](=O)[O-])ccc3-c3c2cc([N+](=O)[O-])cc3[N+](=O)[O-])c1`, for which the growth was 16.8%. The same measure for `CCCC(C)(C)c1ccc2c(c1)OC(C)(C)[C@@H]1CC=C(C)C[C@@H]21`: 84.3%. In the case of `CC(=O)OC1CCC2(C)C(=CCC3C4CC(CN5CC5)C(=O)C4(C)CCC32)C1` (stereo not given), the growth is 88.3%. For the molecule `Cc1cc(CCl)c(C)cc1CCl`, the growth was 66.9%. For `CC1(C)N=C(N)N=C(N)N1c1ccc(CCC(=O)Nc2cccc(S(=O)(=O)F)c2)cc1` the value was 24.5%; for `COc1cc(C2(C#N)CCN(C)CC2)cc(OC)c1OC`, 97.5%. For `COc1ccc(NP2(=O)OCC(C)(N)CO2)cc1` (stereo not given) the value was 84.5%; for `CC(=O)N1N=C(c2ccccc2)CC1c1sc(N(CCCl)CCCl)nc1Cl` (stereo not given), 88.1%; for `O=S(=O)(O)c1ccc(-c2ccc([As](=O)(O)O)cc2)cc1`, 98%. For `O=S(=O)(c1ccc(Cl)cc1)C(Cl)(Cl)Cl`, the growth is 49.1%. For `CCCCCN(CCCCC)CC(O)c1ccc(C)c(Cl)c1` (stereo not given) the value was 91.8%; for `ClCCN(CCCl)c1nc(Cl)c(C2CC(c3ccc(Cl)cc3)=NN2c2cc(Cl)cc(Cl)c2)s1` (stereo not given), 93.6%. For the molecule `O=[N+]([O-])c1ccc2cnn(CSP(=S)(c3ccccc3)c3ccccc3)c2c1`, the growth was 58.6%.

Consider `CC(=O)O[C@H]1CCC2C3CCC4=C/C(=N/O)CCC4(C)C3CCC21C` (stereo not given in full), for which the growth is 93.6%. As for `c1ccc(-c2ccc3ccccc3[o+]2)cc1`, the growth is 76.3%. `CC(C)(C)NCC(O)c1ccccc1Cl` (stereo not given): the growth is 18%. For `Nc1c(Br)cc([N+](=O)[O-])cc1[N+](=O)[O-]` the value was 102%; for `O=C(CCF)c1ccc(O)cc1`, 98%; for `C=C=[CH][Sn]([c]1ccccc1)([c]1ccccc1)[c]1ccccc1`, -50.5% (active). For `CNC(=O)O/N=C(/C)c1ccc(Cl)cc1` the value was 91.8%; for `NC(=O)OCC(CO)(c1ccccc1)c1ccccc1`, 93.2%.

In the case of `CC(=O)O[C@@H]1C2=C(C)C3(CC3)[C@@](C)(O)C(=O)C2=C[C@@]1(C)CO`, the growth was 6.46% (active). The same measure for `OC1CCCCC1N1CCC(c2ccccc2)CC1` (stereo not given): 91%.

In the case of `O=C(N/N=C/c1ccc([N+](=O)[O-])o1)c1cc([N+](=O)[O-])cc([N+](=O)[O-])c1O`, the growth was 85.9%.

Turning to `CCC(/C=C(C)/C=C/C(=O)c1c(O)c(-c2ccc(O)cc2)c[nH]c1=O)CO` (stereo not given), the growth is 27.7%. In the case of `COC(=O)C[Se]C(=O)c1ccccc1OC(C)=O`, the growth was 77.7%. For `OC1(c2ccccc2F)c2ccccc2C2=NCCN21` (stereo not given) the value was 95.6%. With `CC1(C)N=C(N)N=C(N)N1c1ccc(CCCCc2ccc(S(=O)(=O)F)cc2)c(Cl)c1`, the growth is 7.48% (active). The same measure for `NC(=O)C(Cl)Cl`: 97.5%; for `O=CC(Br)C(Br)c1ccccc1` (stereo not given): 94.7%. As to `CC(C)(NC(=O)c1nn(CCCCCF)c2ccccc12)c1ccccc1`, the growth was 65%.
